Assay [1] is described as follows: Viability qHTS for spleen associated tyrosine kinase inhibitor (SYKi) naive MV4-11 cells (AID 1963823). Note: nearly all actives have a fitted effect of over 40% in size. The procedure, abridged: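 Viability of MV4-11 AML cells lacking prior SYK inhibitor exposure is scored by CellTiter-Glo luminescence following 72 hr compound incubation at 37 C, 5% CO2, seeded at 500 cells per well.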
A general note: In qHTS, concentration-response curves come from the screen itself.

The nature of assay [2]: Viability qHTS for spleen associated tyrosine kinase inhibitor (SYKi) drug resistant MV4-11 cells (AID 1963824). Note: nearly all actives have a fitted effect of over 35% in size. The procedure, abridged: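 CellTiter-Glo luminescence, read 10 min after reagent addition, reports viability after a 72 hr compound exposure. Cells are an MV4-11 line made resistant to SYK inhibition, seeded at 500 per well onto compound-containing plates.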

Records with an inconclusive call do not appear. A number with no mark means an inactive call. Active and inactive are the calls of the source. Calls come from the whole dose curve; as a rule, active = well fitted cell-killing curve with a large enough effect; inconclusive = small, poorly fitted or top-dose-only effect, or effect the other way; inactive = no such curve, though single readings can be large or run the other way.
Potency is the fitted concentration of half-maximal effect.

In the case of `CC1(C)CC[C@]2(C(=O)O[C@@H]3O[C@H](CO[C@@H]4O[C@H](CO)[C@@H](O)[C@H](O)[C@H]4O)[C@@H](O)[C@H](O[C@@H]4O[C@H](CO)[C@@H](O)[C@H](O)[C@H]4O)[C@H]3O)CC[C@]3(C)C(=CCC4[C@@]5(C)CC[C@H](O[C@@H]6OC[C@@H](O)[C@H](O)[C@H]6O)[C@@](C)(C(=O)O)C5CC[C@]43C)[C@@H]2C1` (stereo partly specified), in assay [1], the viability (% of control) was 83.1% [at 9.25 µM]. Besides, the viability, % of control in assay [2] was 108% [at 9.25 µM].

On to `O=C(CC12CC3CC(CC(C3)C1)C2)Nc1cccc2nc(NCCNCCO)ccc12`, for which the Potency in assay [1] is 18600 nM (active); in assay [2], 16400 nM (active).

Consider `C[C@@H]1CC[C@H]2C(C)(C)[C@H](O)[C@H](O)C[C@]2(C)[C@@]12Cc1c(O)cc3c(c1O2)CNC3=O`, for which the Potency result in assay [1] and in assay [2] was “inactive” in each case.

On to `Cc1cc(Nc2nn(-c3ccccc3)c(=O)c3ccccc23)n[nH]1`, for which the Potency in assay [1] was 146 nM (active); in assay [2] it was 461 nM (active).

In the case of `CCN(CC)C(=O)C(c1ccccc1)N1CCN(c2ccc(NC(=O)c3ccccc3-c3cccnc3)cc2F)CC1` (stereo unspecified), the Potency result in assay [1] and in assay [2] was “inactive” in each case.

As for `CCCCC[C@H](O)C=C[C@H]1[C@H](O)CC(=O)[C@H]1CC=CCCCC(=O)O`, the Potency is 119 nM (active) in assay [1] and 18.6 nM (active) in assay [2].

Turning to `COc1cc([C@H]2c3cc(O)c(OC)cc3C[C@@H](CO[C@@H]3O[C@H](CO)[C@@H](O)[C@H](O)[C@H]3O)[C@@H]2CO)ccc1O`, the Potency result in assay [1] and in assay [2] was “inactive” in each case.

Regarding `CCC(CCO[C@@H]1O[C@H](CO[C@H]2OC[C@](O)(CO)[C@H]2O)[C@@H](O)[C@H](O)[C@H]1O)C(C)(C)O` (stereo partly specified), the Potency entry in assay [1] and in assay [2] was “inactive” in each case.

With `CCOC(=O)[C@H](CCc1ccccc1)N[C@@H](C)C(=O)N1C2CCCCC2C[C@H]1C(=O)O` (stereo partly specified), the Potency in assay [1] was 16400 nM (active); in assay [2], 6510 nM (active).

Regarding `C=CC(=O)Nc1ccc(CN2C(=O)N(c3cc(OC)cc(OC)c3)Cc3cnc(Nc4ccc(N5CCN(C)CC5)cc4)nc32)cc1`, the Potency was 1160 nM (active) in assay [1] and 1300 nM (active) in assay [2].

With `O=C(O)c1ccnc2cc(C(OCC3CCC(F)(F)CC3)c3ccccc3Cl)[nH]c12` (stereo unspecified), the Potency result in assay [1] and in assay [2] was “inactive” in each case.

As to `CC(C)C(=O)O[C@@H]1[C@@H](O)[C@@H](O[C@H]2O[C@H](CO)[C@@H](O)[C@H](O)[C@H]2O)O[C@H](CO)[C@H]1O`, the Potency entry in assay [1] and in assay [2] was “inactive” each time.

Turning to `Nc1nc2c(nc(Sc3ccc(Cl)cc3)n2[C@@H]2O[C@@H]3COP(=O)(O)O[C@H]3[C@H]2O)c(=O)[nH]1`, the Potency entry in assay [1] and in assay [2] was “inactive” each time.

As to `Cc1ncc([N+](=O)[O-])n1CC(O)CN1CCOCC1` (stereo unspecified), the Potency entry in assay [1] and in assay [2] was “inactive” in each case.

Consider `CC1(C)CC[C@]2(C(=O)O[C@@H]3O[C@H](CO)[C@@H](O)[C@H](O)[C@H]3O)CC[C@]3(C)C(=CCC4[C@@]5(C)C[C@@H](O)[C@H](O)C(CO)(CO)C5CC[C@]43C)C2[C@@H]1O` (stereo partly specified), for which the Potency result in assay [1] and in assay [2] was “inactive” throughout.

With `C[C@@H]1O[C@@H](O[C@H]2[C@H](O[C@H]3[C@H](O[C@H]4CC[C@@]5(C)C(CC[C@]6(C)C5CC=C5[C@@H]7CC(C)(C(=O)O)C[C@@H](O)[C@]7(C)CC[C@]56C)[C@@]4(C)CO)O[C@H](C(=O)O)[C@@H](O)[C@@H]3O)O[C@H](CO)[C@H](O)[C@@H]2O)[C@H](O)[C@H](O)[C@H]1O` (stereo partly specified), the viability (% of control) in assay [1] is 58.7% [at 9.25 µM]. The viability, % of control in assay [2] was 77.5% [at 9.25 µM].

Regarding `O=S(c1cc(Cl)cc(Cl)c1O)c1cc(Cl)cc(Cl)c1O`, the Potency entry in assay [1] and in assay [2] was “inactive” in each case.

For the compound `CC1CCC2(C(=O)OC3OC(CO)C(O)C(O)C3O)CCC3(C)C(=CCC4C5(C)CCC(O)C(C)(CO)C5CCC43C)C2C1(C)O` (stereo unspecified), the Potency entry in assay [1] and in assay [2] was “inactive” each time.

On to `Cc1csc2c(N[C@@H](C)CN3CCN(S(=O)(=O)c4ccc(Cl)c(Cl)c4)CC3)ncnc12`, for which the Potency in assay [1] was 259 nM (active); in assay [2], 231 nM (active).

For `Cc1cc(C(=O)Nc2cccc(C(=O)Nc3cccc(C(F)(F)F)c3)c2)on1`, the Potency result in assay [1] and in assay [2] was “inactive” in each case.

On to `OC[C@H]1O[C@@H](OC[C@H]2O[C@@H](OC/C=C/c3ccccc3)[C@H](O)[C@@H](O)[C@@H]2O)[C@@H](O)[C@@H]1O`, for which the Potency entry in assay [1] and in assay [2] was “inactive” each time.

On to `CC1(C=O)CC[C@]2(C(=O)O[C@@H]3O[C@H](CO)[C@@H](O)[C@H](O)[C@H]3O)CC[C@]3(C)C(=CCC4[C@@]5(C)C[C@H](O)[C@H](O[C@@H]6OC[C@@H](O)[C@H](O)[C@H]6O)[C@@](C)(CO)C5CC[C@]43C)C2C1` (stereo partly specified), for which the viability (% of control) in assay [1] was 95.5% [at 9.25 µM]. Moreover, the viability, % of control in assay [2] is 103% [at 9.25 µM].

On to `C=CC(=O)N1CCC[C@@H](n2nc(-c3cccc(C(=O)Nc4ccc(C(C)C)c(C)c4)c3)c3c(N)ncnc32)C1`, for which the Potency is 1460 nM (active) in assay [1] and 2310 nM (active) in assay [2].

`CC(=O)OC[C@]12[C@@H](OC(=O)c3ccoc3)C[C@@H]3[C@@H](OC(C)=O)[C@]1(OC3(C)C)[C@@](C)(O)C[C@H](OC(=O)c1ccoc1)[C@@H]2OC(=O)c1ccoc1`: the Potency entry in assay [1] and in assay [2] was “inactive” in each case.

In the case of `[N-]=[N+]=N[C@]1(CO)O[C@@H](n2ccc(=O)[nH]c2=O)[C@@H](O)[C@@H]1O`, the Potency result in assay [1] and in assay [2] was “inactive” throughout.

For `COc1c2c(c(C)c3c1C(=O)OC3)O[C@@]1(C)C[C@@H](O)[C@]34O[C@](OC)(CC[C@]3(C)[C@H]1C2)OC4(C)C`, the Potency entry in assay [1] and in assay [2] was “inactive” each time.

On to `C/C=C/C(O)C1OC(=O)CC1Nc1ccc(C(=O)O)cc1` (stereo unspecified), for which the Potency entry in assay [1] and in assay [2] was “inactive” throughout.

Turning to `C[C@@H]1O[C@@H](O[C@H]2[C@H](O[C@H]3[C@H](O[C@H]4CC[C@@]5(C)C(CC[C@]6(C)C5CC=C5[C@@H]7CC(C)(C)CC[C@]7(C(=O)O[C@@H]7O[C@H](CO)[C@@H](O[C@@H]8O[C@@H](C)[C@H](O)[C@@H](O)[C@H]8O)[C@H](O)[C@H]7O)CC[C@]56C)C4(C)C)OC[C@H](O)[C@@H]3O)O[C@H](CO)[C@@H](O)[C@@H]2O)[C@H](O)[C@H](O)[C@H]1O` (stereo partly specified), the viability (% of control) in assay [1] was 3.73% [at 9.25 µM]. Further, the viability, % of control in assay [2] is 2.33% [at 9.25 µM].

(Values after PubChem BioAssay (NCATS).)
